Hits are enriched below; roughly 2.7% of the tested compounds scored in any of these assays.
TMEM16A inh: inhibitors of mouse TMEM16A calcium-activated chloride channel; normalized B-score (activity score, 25-100; higher = stronger inhibition) at 10 µM; AID 588511; 310,000 tested, 1.2% active; HEK293 TMEM16A/YFP iodide influx fluorescence, ionomycin;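 active = ratio plate-corrected score three or more library SD toward inhibition, starting fluorescence score within five deviations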;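 also: score derived from kinetic fluorescence span divided by baseline fluorescence per well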
CHT block: inhibits the human high affinity choline transporter; Q9GZV3; CHT-expressing cells, membrane potential dye, choline response; stronger effect = lower value; B-score at 10 µM; 310,000 tested, 0.86% active; AID 488975;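 active = B-score over 3 SD under the library average, and starting fluorescence ratio not unusually high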;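 also: choline stimulus applied at its EC90 after an EC20 pre-addition; B-score computed on integrated fluorescence ratio after choline addition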
IDE cell inh: inhibits human insulin-degrading enzyme in HEK cells; FAbetaB cleavage, fluorescence polarization; inhibition, % at 5.59 µM; 320,000 tested, 0.41% active;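 active = percent inhibition above the average of all tested compounds plus 3 SD, set per screening campaign, cut at about 16% in these data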;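 also: IDE supplied by intact live HEK cells; FP after avidin binding of uncleaved biotin substrate so inhibition keeps polarization high; 0% = DMSO wells and 100% = 60 µM reference IDE inhibitor Ii1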
ANO1 activ: activators or potentiators of mouse TMEM16A chloride channel | Q8BHY3 | HEK293 TMEM16A/YFP-H148Q/I152L, iodide quench fluorescence; stronger effect = lower value | B-score at 10 µM | 340,000 tested, 0.3% active;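 active = fluorescence-ratio B-score plate-corrected deviation score at least 3 library SD below zero, with starting fluorescence score within 5 deviations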;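 also: channel opened by trigger with iodide after compound preincubation; score built on the fluorescence ratio of max minus min over baseline; more negative score means more quench and so TMEM16A activation or potentiation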
IDE act: IDE (human) activation, cell-based; P14735; HEK cells, FAbeta-B cleavage, fluorescence polarization; 0% vehicle, 100% cell-free pure enzyme wells; activation, % at 5.96 µM; 340,000 tested, 0.073% active;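 active = activation above the mean of all tested compounds plus 3 SD, set per screening campaign, cut at about 17% in these data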
CHT allo act: human CHT allosteric activation. B-score at 10 µM. 310,000 tested, 0.49% active. AID 488977. Q9GZV3. CHT-expressing cells, membrane potential dye, choline EC20; stronger effect = higher value; LV-AA mutant CHT in HEK293 cells;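 active = initial fluorescence not abnormally high and integrated response B-score, plate-corrected, over 3 SD above library mean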
TMEM16A reconf: TMEM16A (mouse) chloride channel inhibition, re-confirmation; shares compounds with TMEM16A inh; HEK293 TMEM16A/YFP-H148Q, iodide quench fluorescence; ionomycin added to raise cell calcium; inhibition, % at 10 µM; 2,300 tested, 39% active; AID 652189;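 active = mean duplicate percent inhibition, scaled so buffer wells are 0 and the reference blocker 100, over three buffer SD above buffer mean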
TMEM16A Ca cntr: calcium mobilization counter-screen hit for TMEM16A inhibitor series; shares compounds with TMEM16A inh; TMEM16A/YFP HEK293, Fluo4 calcium mobilization; calcium response (% of ionomycin), % at 10 µM; 2,300 tested, 2% active; AID 652231;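 active = duplicate-averaged calcium signal over 20% of the ionomycin maximum, relative to buffer baseline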;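 also: each well's signal is peak minus trough fluorescence divided by its pre-addition baseline; 0% = buffer wells and 100% = ionomycin wells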
YFP-HEK293 quench: counter-screen for TMEM16A inhibitors: effect in parental YFP-HEK293 cells; shares compounds with TMEM16A inh; iodide YFP quench, ionomycin; YFP ratio F(max-min)/F0 at 10 µM; 2,300 tested, under 10 active;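 active = yellow fluorescent protein signal ratio exceeding the buffer control mean by over 5 SD of those controls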;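 also: ratio is mean of duplicate wells from kinetic YFP trace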
ClC-1 inh: rat ClC-1 inhibition, TMEM16A specificity screen; 2,300 tested, under 10 active; shares compounds with TMEM16A inh; CHO ClC-1-YFP, iodide influx fluorescence quench; iodide control reads 0, buffer control 100; ratio percent, % at 10 µM; AID 652236;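 active = duplicate-mean ratio percent above the mean of iodide-only control wells, which defines zero, plus 5 of their SD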;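 also: higher percent means stronger block of ClC-1 iodide influx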
Target sequence (P35524 whole entry, looked up): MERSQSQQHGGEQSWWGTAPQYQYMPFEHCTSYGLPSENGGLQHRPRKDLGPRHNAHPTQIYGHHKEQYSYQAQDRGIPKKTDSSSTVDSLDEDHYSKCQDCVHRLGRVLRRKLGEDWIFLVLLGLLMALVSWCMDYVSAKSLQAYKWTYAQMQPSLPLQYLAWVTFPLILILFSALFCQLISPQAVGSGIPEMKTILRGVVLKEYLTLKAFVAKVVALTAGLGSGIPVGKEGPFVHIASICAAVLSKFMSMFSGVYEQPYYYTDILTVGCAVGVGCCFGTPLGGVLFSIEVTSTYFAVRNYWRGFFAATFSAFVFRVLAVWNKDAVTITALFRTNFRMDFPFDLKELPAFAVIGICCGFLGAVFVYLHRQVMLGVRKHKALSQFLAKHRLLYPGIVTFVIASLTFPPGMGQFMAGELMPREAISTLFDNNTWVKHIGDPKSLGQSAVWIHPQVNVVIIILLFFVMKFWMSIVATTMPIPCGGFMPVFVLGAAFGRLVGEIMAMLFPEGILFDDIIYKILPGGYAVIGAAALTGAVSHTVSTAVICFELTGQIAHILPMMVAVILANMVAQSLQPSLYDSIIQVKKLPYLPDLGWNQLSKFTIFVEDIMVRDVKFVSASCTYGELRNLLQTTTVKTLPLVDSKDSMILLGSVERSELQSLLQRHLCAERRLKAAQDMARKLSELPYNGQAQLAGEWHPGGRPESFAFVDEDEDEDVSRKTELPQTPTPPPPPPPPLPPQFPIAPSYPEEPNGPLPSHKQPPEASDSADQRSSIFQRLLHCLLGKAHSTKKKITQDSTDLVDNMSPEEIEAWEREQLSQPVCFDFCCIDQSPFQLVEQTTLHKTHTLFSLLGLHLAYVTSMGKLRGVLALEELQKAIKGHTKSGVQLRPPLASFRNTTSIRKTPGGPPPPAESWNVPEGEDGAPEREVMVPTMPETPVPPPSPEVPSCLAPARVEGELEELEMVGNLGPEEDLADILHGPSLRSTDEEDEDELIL
* = called active by the depositor; i = inactive; . = not tested or not shown.

SMILES	TMEM16A inh	CHT block	IDE cell inh	ANO1 activ	IDE act	CHT allo act	TMEM16A reconf	TMEM16A Ca cntr	YFP-HEK293 quench	ClC-1 inh
CCc1ccc(NC(=S)N(CCCN2CCOCC2)Cc2ccccn2)cc1	i	i	7.0	i	6.2	i	.	.	.	.
Cc1cccc(N2CCN(C(=O)CCN3C(=O)C4C5C=CC(C5)C4C3=O)CC2C)c1 (centres undefined)	i	i	2.2	i	-3.5	i	.	.	.	.
CCCCOC(=O)c1ccc(NC(=O)C(=O)NCc2cccnc2)cc1	25*	i	5.0	i	0.4	i	i	i	-1.2	-7.0
CCOc1cc(CNCCc2ccc(S(N)(=O)=O)cc2)ccc1OCc1ccccc1	i	i	-4.2	i	-1.9	i	.	.	.	.
CC(CNC(=S)Nc1cc(F)cc(F)c1)CSc1ccc(Cl)cc1 (centres undefined)	25*	i	-2.0	i	5.5	i	43.5%*	i	-1.02	-15.5
CCCCCCCCC(=O)Nc1cc(C)ccc1OC	100*	i	5.8	i	5.4	i	i	i	-1.18	-11.5
CCOC(=O)C1(Cc2ccccc2)CCCCCC1=O (centres undefined)	.	.	.	i	-0.8	.	.	.	.	.
Cc1ccc(S(=O)(=O)N(C)C)cc1NC(=O)C(C)N(C)CCOc1ccc(Cl)cc1 (centres undefined)	25*	i	8.1	i	4.6	i	i	i	-1.03	-11.5
O=S(=O)(Nc1nc2ccccc2nc1Nc1ccc(N2CCOCC2)cc1)c1cc(Cl)ccc1Cl	100*	i	5.7	i	2.3	i	41.5%*	26.5%*	-1.01	-9.5
COc1ccc(NS(=O)(=O)c2ccc3oc(SC(C)C(N)=O)nc3c2)cc1 (centres undefined)	25*	i	1.9	i	0.2	i	i	i	-0.905	-13.5
COc1cc(Cl)ccc1OCc1cc(C(=O)N(C)Cc2cccc3cnccc23)no1	100*	i	9.7	i	-2.5	i	25.0%*	i	-1.06	-13.0
Cc1ccc(S(=O)(=O)NCC(=O)OCC(=O)N(C)C2CCS(=O)(=O)C2)cc1 (centres undefined)	i	i	-1.2	i	4.1	i	.	.	.	.
CCOc1cc(C(=O)Nc2cc(C)ccn2)cc(OCC)c1OCC	100*	i	-0.6	i	-7.3	i	i	i	-1.39	-2.5
Fc1ccc(-c2cc(C(F)(F)C(F)F)[nH]n2)cc1	100*	i	0.0	i	.	i	54.5%*	i	-1.07	-7.0
O=C(CS(=O)CC(=O)N(CC(=O)NC1CCCC1)C1CCCC1)Nc1ccc(F)cc1 (centres undefined)	25*	i	-2.9	.	6.4	i	i	i	-1.07	-8.0
Cc1ccnc(NC(=S)N2CCN(c3cccc(C(F)(F)F)c3)CC2)c1	25*	i	5.1	i	-7.2	i	18.0%*	i	-1.11	-12.5
CCOC(=O)c1ccc2c(c1)[n+](CC)c(C)n2-c1ccccc1	i	i	-3.3	i	7.1	i	.	.	.	.
CCOc1ccc(NS(=O)(=O)c2cc(C(=O)NCCN3CCOCC3)ccc2C)cc1	.	.	6.2	i	2.4	.	.	.	.	.
O=C(NC1CCCC1)c1ccc(CS(=O)(=O)Cc2ccccc2F)o1	i	i	-2.4	i	6.8	i	.	.	.	.
O=C(Nc1ccc2c(c1)C(=O)N(CC1CCCO1)C2=O)c1cccc(Br)c1 (centres undefined)	100*	i	4.7	i	-4.5	i	24.0%*	i	-0.991	-7.5

High-throughput results (PubChem)
